Experimental data reported in PubChem BioAssay (NCI).
The panel holds about 83,000 compounds, 20% with a hit somewhere; the sample as a whole holds those more often.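 Percent growth is the endpoint: 0 to 100 indicates growth inhibition (40 means 60% inhibition), 0 means no net growth, and negative values indicate cell death.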 Values without a mark were called inactive. Calls of active or inactive are those of the source. The calls were made as follows: active = growth percent below 10; inactive = the rest.

Tested on: SK-MEL-28 melanoma
Experiment: NCI-60 one-dose screen, 48 h (100 = growth as untreated, 0 = no growth, -100 = all killed)
Conditions: 10 µM unless noted

Compound | growth
COc1ccc(C/C(=C(\C)c2ccc(OCCN3CCCC3)cc2)c2ccc(OCCN3CCCC3)cc2)cc1 | -86.9% (active)
CCOC(=O)Oc1c(OC)cc(C(=O)c2ccc(OC)c(O)c2OC)cc1OC | 53.1%
CCCCOc1ccc(/C(C)=N/Nc2cc(C)nc3ccc(Br)cc23)cc1 | 106%
O=[N+]([O-])c1cc(Br)c2cccc3c2c1CC3 | 106%
CC(Oc1ccc(C(=O)O)cc1C(F)(F)F)c1ccc(Oc2ccccc2)cn1 (centres undefined) | 95.1%
CCN1CCN(CCNc2nccc(-c3c(-c4cccc(OC)c4)nc4occn34)n2)S1(=O)=O | 47.3%
Cn1c2ccccc2c2c3c(c4c5ccccc5n(C)c4c21)C(=O)OC3 | 120%
COc1cc2c(cc1OC)C(=O)/C(=C/c1cc(C)c(O)c(C)c1)S2 | 65%
O=C(/C=C/c1ccc(F)cc1)c1ccc(NC(=O)N2CCN(c3cc4c(cc3F)c(=O)c(C(=O)O)cn4C3CC3)CC2)cc1 | 90.6%
O=C1c2ccc3c4c(ccc(c24)C(=O)N1CCCNCc1ccccc1Cl)C(=O)N(CCCNCc1ccccc1Cl)C3=O | -92.2% (active)
Cc1cccc(NC(=O)Nc2ccc(-n3cnc4cc(-c5ccc(O)cc5)ccc43)cc2)c1 | 44%
c1ccc(-c2cn3c(ccc4ccccc43)n2)cc1 | 68.5%
COc1cc2oc(-c3cccc(C(=O)Nc4ccccc4)c3)cc(=O)c2c(O)c1OC | 87.4%
Cc1ccc(/C=N/NC(=O)CSc2nc3ccccc3c(=O)n2Cc2ccc(S(N)(=O)=O)cc2)cc1 | 93.2%
